Values joined by “and” are separate entries in the source; they are usually repeats but may differ in a detail not shown here. Equal values may be shown once. Results filed as inconclusive are left out. The source holds several records for some structures; these can differ, active in one and inactive in another. Active and inactive are the calls of the source. Unless noted, calls follow the shape of the dose curve; as a rule, active = well fitted curve in the direction sought with a large enough effect in the repeat runs; inconclusive = weak or mixed curves; inactive = no such curve, though single readings can be large; an effect the other way counts as inactive or inconclusive.

Test [1] can be described thus: Caspase-3/7 induction in CHO-K1 cells by small molecules, qHTS assay (AID 1346980). Also: nearly all actives have a fitted effect of over 15% in size. In outline: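 Wild-type cells were seeded at 1,500 per well and settled 5 hr at 37 C, 5% CO2, then exposed to DMSO-dissolved compounds for 17 hr. Caspase-Glo 3/7 reagent was added, and luminescence was read after 30min at room temperature.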
Test [2] can be described thus: Caspase-3/7 induction in HepG2 cells by small molecules, qHTS cell viability counter screen (AID 1346981). Also: series mostly up to about 92 µM; nearly all actives have a fitted effect of over 30% in size. Put shortly:
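Counter screen for cytotoxicity: HepG2 exposed 16 hr to compounds, then CellTiter-Fluor viability signal (fluorescence, 1 hr reagent incubation).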

Test [3] deals with Nuclear receptor subfamily 1 group I member 2 (Homo sapiens) (UniProt O75469). The test is described as follows: Human pregnane X receptor (PXR) small molecule agonists, qHTS assay (AID 1346982). Also: nearly all actives have a fitted effect of over 35% in size. Also: potency is read from the fitted curve at half-maximal effect. In outline:
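Luminescence (ONE-Glo, 30 min RT) after 24 hr compound exposure of PXR-Luc HepG2 cells; cells rested 5 hr post-plating in 5% charcoal-stripped FBS medium.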
A general note: Quantitative high-throughput screening tests each substance at several concentrations.

Test [4] concerns the target Acetylcholinesterase (Homo sapiens) (UniProt P22303). Briefly: Acetylcholinesterase (AChE) small molecule antagonists: enzyme-based qHTS assay (AID 1347397; calls by dose curve; also: nearly all actives have a fitted effect of over 55% in size). Conditions: Potency: AChE enzyme activity inhibition. Put shortly: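 Recombinant human AChE, dispensed at 50 mU/mL, was preincubated with Tox21 10K compounds or DMSO vehicle for 30 min at room temperature. DTNB plus acetylthiocholine was then added, and thiocholine was measured colorimetrically after a further 10 min.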

The target is the same in test [5]. The test is described as follows: Acetylcholinesterase (AChE) small molecule antagonists: fluorescence cell-based qHTS assay (AID 1347398; calls by dose curve; also: nearly all actives have a fitted effect of over 50% in size). Conditions: Potency: AChE activity. In outline:
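Human SH-SY5Y cells were plated overnight at 37 C, exposed to compound for 30 min at 37 C, 5% CO2, then given acetylthiocholine plus Thiolite Green for 40 min at room temperature; thiocholine fluorescence (Ex/Em 490/520 nm) reports endogenous AChE activity.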

For test [6] the target is unchanged. Briefly: Acetylcholinesterase (AChE) small molecule antagonists: enzyme-based qHTS assay with human liver microsomes (AID 1347399; calls by dose curve; also: nearly all actives have a fitted effect of over 60% in size). Conditions: Potency: qHTS inhibition. In outline:
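Recombinant human AChE (50 mU/mL in the enzyme mix) and human liver microsomes (0.25 mg/mL final) were preincubated with compound and NADPH (0.25 mg/mL final) for 30 min at 37 C. Acetylthiocholine/DTNB was then added; thiocholine was read colorimetrically after 10 min at room temperature.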

The target of test [7] is Cytochrome P450 2D6 (Homo sapiens) (UniProt P10635). Briefly: Cytochrome P450 Family 2 Subfamily D Member 6 (CYP2D6) small molecule antagonists: luciferase reporter qHTS assay (AID 1671196). Also: nearly all actives have a fitted effect of over 50% in size. Also: potency is read from the fitted curve at half-maximal effect. In outline: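 Inhibition of CYP2D6 was gauged by loss of luminescence, since light produced tracks the luciferin generated from a proluciferin substrate. A 10 min room-temperature preincubation preceded 1 h NADPH-supported turnover.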
(In general: Reporter assays use an easily measured gene product as a stand-in for the process of interest.)

The target in test [8] is Cytochrome P450 2C19 (Homo sapiens) (UniProt P33261). Briefly: Cytochrome P450 Family 2 Subfamily C Member 19 (CYP2C19) small molecule antagonists: luciferase reporter qHTS assay (AID 1671197). Also: nearly all actives have a fitted effect of over 65% in size. Also: potency is read from the fitted curve at half-maximal effect. Put shortly:
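P450-Glo CYP2C19 screening system; proluciferin substrate; DMSO compound stocks; 10 min RT preincubation; NADPH regeneration, 1 h at 37C; luciferin detection reagent, 20 min RT; luminescence as RLU.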

For test [9], the target named is Cytochrome P450 2C9 (Homo sapiens) (UniProt P11712). Briefly: Cytochrome P450 Family 2 Subfamily C Member 9 (CYP2C9) small molecule antagonists: luciferase reporter qHTS assay (AID 1671198). Also: nearly all actives have a fitted effect of over 50% in size. Also: potency is read from the fitted curve at half-maximal effect. Put shortly:
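CYP2C9 activity was measured with a P450-Glo proluciferin substrate. Enzyme–substrate mix was held with compound for 10 min at room temperature, then NADPH regeneration solution was added for 1 h at 37C. Luciferin product was read as luminescence.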

For test [10], the target named is Cytochrome P450 1A2 (Homo sapiens) (UniProt P05177). The test is described as follows: Cytochrome P450 Family 1 Subfamily A Member 2 (CYP1A2) small molecule antagonists: luciferase reporter qHTS assay (AID 1671199). Also: nearly all actives have a fitted effect of over 50% in size. Also: potency is read from the fitted curve at half-maximal effect. Put shortly: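 Signal from luciferin formed by CYP1A2 from a proluciferin substrate is read as luminescence, expressed in relative luminescence units. Compounds sit with enzyme 10 min, NADPH-driven reaction runs 1 h, all at room temperature.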

Test [11] has as its target Voltage-gated inwardly rectifying potassium channel KCNH2 (Homo sapiens) (UniProt Q12809). Briefly: Human Ether-a-go-go-Related Gene (hERG) channel small molecule antagonists: fluorescence cell-based qHTS assay (AID 1671200). Also: nearly all actives have a fitted effect of over 50% in size. Also: potency is read from the fitted curve at half-maximal effect. Put shortly: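 U2OS cells expressing the channel were plated at 1000 cells/well, incubated overnight at 37 C, then loaded with FluxOR II thallium-sensitive dye for 1 h at room temperature in the dark, with a further 10 min at room temperature before stimulation.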
A general note: The hERG channel carries a current that helps repolarise heart muscle cells.

The target in test [12] is Cytochrome P450 3A4 (Homo sapiens) (UniProt P08684). The test is described as follows: Cytochrome P450 Family 3 Subfamily A Member 4 (CYP3A4) small molecule antagonists: luciferase reporter qHTS assay (AID 1671201). Put shortly:
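P450-Glo CYP3A4 system with proluciferin substrate; compounds preincubated 10 min RT with enzyme-substrate mix, then NADPH regeneration added for 1 h RT. Detection reagent 20 min, luminescence read as relative luminescence units.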

Test [13] addresses Nuclear receptor subfamily 1 group I member 2 (Rattus norvegicus) (UniProt Q9R1A7). Briefly: Rat pregnane X receptor (rPXR) activation by small molecules, qHTS assay (AID 1346983). Also: nearly all actives have a fitted effect of over 20% in size. Conditions: rPXR luciferase reporter cells, One-Glo luminescence, 24 h; stronger effect = higher value. In outline: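 Cell-based rPXR luciferase reporter assay, 2,000 cells per well, rested 5hr at 37 C before compound addition in DMSO, then 24 hr at 37 C. One-Glo reagent was added and luminescence read after 30 min at room temperature.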

Test [14] has as its target Nuclear receptor subfamily 1 group I member 2 (Homo sapiens) (UniProt O75469). The test is described as follows: CYP3A4 induction through human pregnane X receptor (PXR) by small molecules, qHTS assay (AID 1346984). Also: nearly all actives have a fitted effect of over 40% in size. In outline:
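DPX-2 reporter cells; 24h cpd, 37C; Luciferin-IPA 3uM final x3h; One-Glo 30 min RT; lumi read.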

Test [15] has the same target. Briefly: Human pregnane X receptor (PXR) activation by small molecules, qHTS assay (AID 1346985). Also: nearly all actives have a fitted effect of over 40% in size. Put shortly:
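DPX-2 cells (HepG2 co-transfected with a PXR response element and a CYP3A4-promoter luciferase construct) were seeded at 2,000 per well, rested 5 hr at 37C, then exposed to DMSO-dissolved compounds for 24 hr. Activation was read as luciferase luminescence.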
% is scaled to controls: 0 for no effect and ±100 for the full control effect.

Chain of Cytochrome P450 2D6 (Homo sapiens) (P10635 whole entry, looked up): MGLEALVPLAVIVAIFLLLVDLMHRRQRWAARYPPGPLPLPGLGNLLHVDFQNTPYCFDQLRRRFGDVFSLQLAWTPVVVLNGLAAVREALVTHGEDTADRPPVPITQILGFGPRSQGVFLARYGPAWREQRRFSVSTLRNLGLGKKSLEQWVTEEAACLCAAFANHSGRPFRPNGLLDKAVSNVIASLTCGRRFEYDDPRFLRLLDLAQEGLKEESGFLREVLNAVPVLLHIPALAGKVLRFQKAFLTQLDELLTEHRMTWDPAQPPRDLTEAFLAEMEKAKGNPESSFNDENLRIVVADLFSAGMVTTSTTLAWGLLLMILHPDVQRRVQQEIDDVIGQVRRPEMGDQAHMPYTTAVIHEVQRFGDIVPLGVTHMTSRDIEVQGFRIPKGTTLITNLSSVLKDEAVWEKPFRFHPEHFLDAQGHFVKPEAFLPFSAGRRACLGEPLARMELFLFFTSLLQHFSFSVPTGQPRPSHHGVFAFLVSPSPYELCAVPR
Chain of Cytochrome P450 2C19 (Homo sapiens) (P33261 whole entry, looked up): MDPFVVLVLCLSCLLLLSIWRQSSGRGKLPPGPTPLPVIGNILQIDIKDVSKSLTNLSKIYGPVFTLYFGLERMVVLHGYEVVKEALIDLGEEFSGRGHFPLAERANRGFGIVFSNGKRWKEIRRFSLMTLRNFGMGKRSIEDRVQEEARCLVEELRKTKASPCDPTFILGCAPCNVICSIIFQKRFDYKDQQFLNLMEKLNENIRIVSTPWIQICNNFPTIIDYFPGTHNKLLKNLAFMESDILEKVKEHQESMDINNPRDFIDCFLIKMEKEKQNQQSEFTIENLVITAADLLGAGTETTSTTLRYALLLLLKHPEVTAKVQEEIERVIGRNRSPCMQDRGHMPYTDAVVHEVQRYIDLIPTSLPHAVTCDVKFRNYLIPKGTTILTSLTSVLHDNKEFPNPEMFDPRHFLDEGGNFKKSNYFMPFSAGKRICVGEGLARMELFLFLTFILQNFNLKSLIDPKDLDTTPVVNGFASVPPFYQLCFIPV
Chain of Cytochrome P450 1A2 (Homo sapiens) (P05177 whole entry, looked up): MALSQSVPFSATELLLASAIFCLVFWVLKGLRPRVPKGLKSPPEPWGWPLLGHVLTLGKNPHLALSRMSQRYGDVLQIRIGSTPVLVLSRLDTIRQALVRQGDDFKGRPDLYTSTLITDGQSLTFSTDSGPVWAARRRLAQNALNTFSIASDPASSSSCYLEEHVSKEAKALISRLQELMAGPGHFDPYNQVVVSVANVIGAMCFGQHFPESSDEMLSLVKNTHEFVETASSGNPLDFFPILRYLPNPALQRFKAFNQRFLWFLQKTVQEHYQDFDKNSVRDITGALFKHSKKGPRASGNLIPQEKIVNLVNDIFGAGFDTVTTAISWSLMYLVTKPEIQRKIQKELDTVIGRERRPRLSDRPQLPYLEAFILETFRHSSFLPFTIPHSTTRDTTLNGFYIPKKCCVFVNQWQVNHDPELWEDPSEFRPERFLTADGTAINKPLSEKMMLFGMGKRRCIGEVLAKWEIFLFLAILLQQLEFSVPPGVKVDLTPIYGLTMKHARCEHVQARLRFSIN
Chain of Acetylcholinesterase (Homo sapiens) (P22303 whole entry, looked up): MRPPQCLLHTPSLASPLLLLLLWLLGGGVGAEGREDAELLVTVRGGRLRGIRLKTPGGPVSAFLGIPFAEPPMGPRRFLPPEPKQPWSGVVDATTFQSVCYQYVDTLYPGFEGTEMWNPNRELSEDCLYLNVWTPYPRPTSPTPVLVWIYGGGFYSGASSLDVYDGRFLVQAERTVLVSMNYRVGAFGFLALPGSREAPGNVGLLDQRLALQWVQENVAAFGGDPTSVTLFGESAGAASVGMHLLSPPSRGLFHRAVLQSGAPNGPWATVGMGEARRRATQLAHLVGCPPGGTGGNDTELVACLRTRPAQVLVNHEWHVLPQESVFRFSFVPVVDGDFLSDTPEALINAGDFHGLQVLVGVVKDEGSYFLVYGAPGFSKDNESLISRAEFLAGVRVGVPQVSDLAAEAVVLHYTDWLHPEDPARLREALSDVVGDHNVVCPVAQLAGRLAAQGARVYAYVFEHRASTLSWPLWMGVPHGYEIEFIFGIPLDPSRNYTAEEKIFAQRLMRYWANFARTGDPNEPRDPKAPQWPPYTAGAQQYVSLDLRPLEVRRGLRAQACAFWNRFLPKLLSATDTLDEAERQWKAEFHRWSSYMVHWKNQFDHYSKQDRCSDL
Chain of Cytochrome P450 3A4 (Homo sapiens) (P08684 whole entry, looked up): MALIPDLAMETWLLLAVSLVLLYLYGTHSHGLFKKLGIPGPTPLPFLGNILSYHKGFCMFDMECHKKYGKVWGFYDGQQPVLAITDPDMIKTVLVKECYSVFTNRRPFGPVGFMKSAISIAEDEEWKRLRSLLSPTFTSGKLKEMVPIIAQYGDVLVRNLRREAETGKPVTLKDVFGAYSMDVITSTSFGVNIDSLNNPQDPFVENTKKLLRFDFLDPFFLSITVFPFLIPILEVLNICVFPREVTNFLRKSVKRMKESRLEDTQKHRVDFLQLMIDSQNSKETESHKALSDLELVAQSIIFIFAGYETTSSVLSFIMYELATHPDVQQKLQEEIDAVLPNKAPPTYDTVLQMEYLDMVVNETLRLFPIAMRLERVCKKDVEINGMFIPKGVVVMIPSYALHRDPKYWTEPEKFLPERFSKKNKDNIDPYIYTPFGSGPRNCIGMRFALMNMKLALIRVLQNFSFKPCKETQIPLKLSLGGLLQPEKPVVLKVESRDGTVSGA
Chain of Voltage-gated inwardly rectifying potassium channel KCNH2 (Homo sapiens) (Q12809 whole entry, looked up): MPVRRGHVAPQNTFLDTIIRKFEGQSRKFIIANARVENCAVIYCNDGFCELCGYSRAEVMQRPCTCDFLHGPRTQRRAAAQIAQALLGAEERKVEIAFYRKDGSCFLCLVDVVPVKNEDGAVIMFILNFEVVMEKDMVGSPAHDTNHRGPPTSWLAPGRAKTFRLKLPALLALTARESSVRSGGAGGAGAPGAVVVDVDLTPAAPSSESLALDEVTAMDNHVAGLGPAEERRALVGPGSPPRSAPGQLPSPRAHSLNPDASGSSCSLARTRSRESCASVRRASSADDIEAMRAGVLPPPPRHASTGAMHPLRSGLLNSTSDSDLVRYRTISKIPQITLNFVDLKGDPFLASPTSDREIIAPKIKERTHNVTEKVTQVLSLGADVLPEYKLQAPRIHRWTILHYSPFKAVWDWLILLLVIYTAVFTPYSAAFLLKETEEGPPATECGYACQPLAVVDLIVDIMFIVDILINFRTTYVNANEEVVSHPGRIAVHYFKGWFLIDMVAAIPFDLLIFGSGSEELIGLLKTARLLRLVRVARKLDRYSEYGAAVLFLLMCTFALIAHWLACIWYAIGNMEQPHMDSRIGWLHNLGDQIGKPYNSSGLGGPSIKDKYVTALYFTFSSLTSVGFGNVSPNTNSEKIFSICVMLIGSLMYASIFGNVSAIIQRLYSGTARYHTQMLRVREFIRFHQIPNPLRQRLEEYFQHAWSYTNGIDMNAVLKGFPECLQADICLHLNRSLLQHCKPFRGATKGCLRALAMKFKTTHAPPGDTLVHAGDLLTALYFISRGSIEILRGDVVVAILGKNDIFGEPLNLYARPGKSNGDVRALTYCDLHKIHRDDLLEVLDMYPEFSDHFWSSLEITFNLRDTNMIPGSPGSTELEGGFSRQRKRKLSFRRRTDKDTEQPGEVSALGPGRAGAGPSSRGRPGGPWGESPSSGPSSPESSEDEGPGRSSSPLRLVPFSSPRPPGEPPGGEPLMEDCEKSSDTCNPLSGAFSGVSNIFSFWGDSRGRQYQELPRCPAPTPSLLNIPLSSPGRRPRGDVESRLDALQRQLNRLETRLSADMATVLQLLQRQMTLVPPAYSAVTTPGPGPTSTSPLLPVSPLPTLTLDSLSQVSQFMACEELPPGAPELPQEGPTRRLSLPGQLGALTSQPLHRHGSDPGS
Chain of Nuclear receptor subfamily 1 group I member 2 (Homo sapiens) (O75469 whole entry, looked up): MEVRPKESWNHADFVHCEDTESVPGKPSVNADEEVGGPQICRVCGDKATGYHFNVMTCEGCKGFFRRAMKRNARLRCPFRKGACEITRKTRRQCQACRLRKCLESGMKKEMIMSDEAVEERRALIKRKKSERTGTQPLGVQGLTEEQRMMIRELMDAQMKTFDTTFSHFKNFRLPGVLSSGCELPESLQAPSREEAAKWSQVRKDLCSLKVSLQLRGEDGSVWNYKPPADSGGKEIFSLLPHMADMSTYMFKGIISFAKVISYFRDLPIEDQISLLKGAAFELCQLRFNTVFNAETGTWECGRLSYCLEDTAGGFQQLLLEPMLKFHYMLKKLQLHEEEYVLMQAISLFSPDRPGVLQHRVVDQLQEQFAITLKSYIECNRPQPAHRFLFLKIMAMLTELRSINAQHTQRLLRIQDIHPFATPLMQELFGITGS
Chain of Cytochrome P450 2C9 (Homo sapiens) (P11712 whole entry, looked up): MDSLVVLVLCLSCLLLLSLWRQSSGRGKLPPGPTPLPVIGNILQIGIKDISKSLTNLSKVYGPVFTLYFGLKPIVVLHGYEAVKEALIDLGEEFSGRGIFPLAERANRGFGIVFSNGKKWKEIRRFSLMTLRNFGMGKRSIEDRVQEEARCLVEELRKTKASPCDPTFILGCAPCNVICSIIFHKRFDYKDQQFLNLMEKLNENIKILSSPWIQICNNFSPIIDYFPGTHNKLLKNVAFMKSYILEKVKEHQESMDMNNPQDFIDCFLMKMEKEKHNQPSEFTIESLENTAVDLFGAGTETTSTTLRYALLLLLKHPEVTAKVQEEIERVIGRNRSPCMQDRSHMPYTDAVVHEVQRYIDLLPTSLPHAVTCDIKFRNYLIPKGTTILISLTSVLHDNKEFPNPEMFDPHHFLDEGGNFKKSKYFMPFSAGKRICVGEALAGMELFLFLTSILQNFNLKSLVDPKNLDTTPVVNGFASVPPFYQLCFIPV

As to `Cc1cc(-c2ccc(N)c(C)c2)ccc1N`, the Potency entry in test [1], in test [2], in test [4], in test [5], in [6] and in [11] was “inactive” in each case. For the same compound, the Potency is 53.7 µM (active) and 61.8 µM (active) in test [3]; 3.21 µM (active) [middle of 4 runs] in test [7]; 6.4 µM (active) [middle of 4 runs] in test [8]; 15.9 µM (active) [middle of 4 runs] in [9]; 509 nM (active) [middle of 4 runs] in [10].

On to `CCCCCCCCn1cc[n+](C)c1`, for which the Potency entry in [1], in [2], in test [9], in test [10] and in test [12] was “inactive” throughout. The Potency in test [3] was 13.6 µM (active) and 21.7 µM (active) and 17.4 µM (active); in [7], 5.68 µM (active) [middle of 4 runs]; in [8] it was 39.9 µM (active) and inactive; in [11], 17.3 µM (active) and 21.9 µM (active) and 22.1 µM (active).

As to `CCNc1nc(Cl)nc(NCC)n1`, the Potency entry in test [1], in [2], in [3], in test [15], in test [4] and in test [5] was “inactive” in each case. The Potency entry in [6], in test [7], in test [8], in test [9], in test [11] and in test [12] was “inactive” throughout. Moreover, in test [13], the max activation is -2% (inactive). For the same compound, in test [14], the outcome was inactive. For the same compound, in [10], the Potency is 11.3 µM (active) and 12.6 µM (active).

On to `CCC(=O)C(CC(C)N(C)C)(c1ccccc1)c1ccccc1` (configuration not stated), for which the Potency result in [1], in test [4], in test [5], in test [6], in test [8] and in test [9] was “inactive” each time. In test [10], the Potency entry was “inactive”. The Potency in test [3] was 8.67 µM (active) and 60.7 µM (active); in test [7], 2.01 µM (active) and 996 nM (active) and 1.53 µM (active); in test [11], 43.8 µM (active).

With `C[C@]12CCC(=O)C=C1CC[C@@H]1[C@@H]2CC[C@]2(C)C(=O)CC[C@@H]12`, the Potency result in test [1], in [2], in test [15], in test [4], in test [5] and in test [6] was “inactive” throughout. Moreover, the Potency result in test [7], in [10], in [11] and in test [12] was “inactive” each time. In addition, the Potency in test [3] was 53.5 µM (active) and inactive; in test [8], 8.79 µM (active) and 39.9 µM (active) and 30.9 µM (active). The max activation in test [13] is -1.07% (inactive). The call in test [14] was inactive.

With `Cc1cc(Cl)ccc1OCC(=O)O`, the Potency entry in test [1], in test [2], in test [3], in test [4], in [5] and in test [6] was “inactive” throughout. The Potency result in test [7], in test [10], in test [11] and in test [12] was “inactive” in each case. The Potency result in test [8] is “inactive and 39.9 µM (active)”.

With `Nc1ccc(Cl)cc1`, the Potency result in test [1], in [2], in test [4], in [5], in [6] and in test [11] was “inactive” in each case. The Potency result in test [12] was “inactive”. Further, the Potency result is “inactive and 62.2 µM (active)” in test [3]; 20 µM (active) and 31.7 µM (active) and 60.8 µM (active) in test [7]; 39.9 µM (active) and 20.4 µM (active) in test [8]; 39.9 µM (active) and 32.3 µM (active) in test [9]; 63.3 µM (active) and 39.9 µM (active) and 57.4 µM (active) in test [10].

(Values after PubChem BioAssay (Tox21).)
